Assay outcomes: PubChem, National Center for Advancing Translational Sciences (NCATS)
Vaccinia mCherry = vaccinia inhibition (mCherry reporter) | Vaccinia virus mCherry reporter infection, fluorescence | Potency, µM (titrated, usually from 36.5 µM), without a hit: at the highest dose activity change, negative = inhibition, hits mostly inhibitors | 0.63% of 310,000 active; calls by dose curve; tested in A549 cells; further: nearly all actives have a fitted effect of over 35% in size
VACV Venus inh = vaccinia inhibition (Venus reporter); Vaccinia virus Venus reporter expression, fluorescence; Potency, µM (highest dose often 36.5 µM), for inactives: at the highest dose activity change, negative = inhibition, hits mostly inhibitors; 0.46% of 330,000 active; AID 720580; calls by dose curve; tested in A549 cells; further: nearly all actives have a fitted effect of over 30% in size
HCV inh = HCV inhibition; AID 651820; Potency, µM (top dose mostly 41.8 µM), inactives show at the highest dose activity change, negative = inhibition, actives largely listed as inhibitors; Huh7.5.1 HCVcc-Cre infection, luciferase reporter, 44 h; 3.4% of 340,000 active; active means well fitted inhibition curve with a large enough effect; inconclusive means small, poorly fitted or top-dose-only effect, or another doubt; inactive means no such curve, though single readings can be large or run the other way
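Cells seeded at 1,000/well and cultured 4 h, then compounds added followed by HCVcc-Cre virus (~0.5 moi). After 44 h further culture, luciferase substrate was added, plates held 15 min at room temperature, and luminescence read for 15 sec.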
* hit, by the source's call; i = inactive; ? = inconclusive; . = no result given; [ ] = dose if it differs, or a comment. Sampled rows, rich in hits. Any-hit rate of the full collection: about 3.3%. On the % scale 0 is the no-effect control and ±100 the full control effect; potency means the concentration at half of the fitted maximal effect.

SMILES	Vaccinia mCherry	VACV Venus inh	HCV inh
CC[C@]12c3[nH]c4ccc(Cl)cc4c3CCN1C(=O)[C@@H](CC(=O)NCCC1=CCCCC1)C[C@@H]2C(=O)N1CCN(C(=O)c2ccco2)CC1	-6%	-20%	32µM*
Cc1ccc(NC(=O)Cn2c(=O)n(Cc3ccc4c(c3)OCO4)c(=O)c3oc4ccccc4c32)cc1C	i	-12%	.
COc1ccccc1CNC(=O)c1ccc(N2CCCC2)c(NC(=O)NCc2ccccc2)c1	-11%	-25%	.
O=[S@]1Oc2ccccc2-c2ccccc21	-18%	-13%	8%
Cc1cccc(-c2nc(SCC(=O)Nc3ccc4c(c3)OCO4)c(-c3ccccc3)[nH]2)c1	-23%	-20%	.
CCCC(=O)NC(c1ccc(OCC)cc1)c1ccc(OC)c(OC)c1 (stereo not drawn)	-14%	-2%	-12%
CC(=O)c1cccc(NC(=O)c2cccc3c(-c4cnn(C)c4)coc23)c1	7%	-20%	.
O=C(Nc1cccnc1Cl)c1ccc(=O)oc1	i	6%	4%
CCOC(=O)[C@@H]1[C@H]2COc3ccc(Br)cc3[C@@H]2N2C(=O)N(c3ccc(OC)cc3)C(=O)[C@@]12C	-1%	-17%	8%
CC(=O)c1c(C)[nH]c(C(=O)OCc2ccc(F)cc2Cl)c1C	-6%	-23%	?
CSc1nc(Sc2ccccc2)c2ccccc2n1	-1%	3%	4.5µM*
CN(CC(=O)Nc1ccc(Cl)c(C(F)(F)F)c1)C(=O)c1ccc(OCC2CCCO2)cc1 (stereo not drawn)	?	?	10µM*
COC(=O)c1ccccc1NC(=O)c1nc(S(=O)(=O)Cc2ccccc2)ncc1Cl	.	.	0%
NC(=O)C(c1ccc(F)cc1)c1ccc(C(=O)c2ccccc2)cc1 (stereo not drawn)	.	.	8%
CC(C(=O)N(C)C1CCS(=O)(=O)C1)N1C(=O)/C(=C/c2ccc(F)cc2)SC1=S (stereo not drawn)	.	.	-23%
CCC(=O)NC(c1ccc(OC)cc1)c1c(O)ccc2ccccc12 (stereo not drawn)	-14%	-23%	-13%
COc1cc(/C=N\NC(=O)c2ccc(Cn3nc([N+](=O)[O-])c(Cl)c3C)o2)ccc1O	.	18µM*	-24%
COc1ccc(NC(=O)C2CCCN(c3c4c(nc5ncnn35)CCC4)C2)cc1OC (stereo not drawn)	.	.	-22%
CCCc1nc2c(=O)n(C)c(=O)nc-2n(C)n1	?	1µM*	2.5µM*
O=C1c2ccccc2C(c2nnnn2-c2ccc3c(c2)OCCO3)N1Cc1ccc2c(c1)OCO2 (stereo not drawn)	5%	8%	.
COc1ccc(NS(=O)(=O)c2cccc(NC(=O)CCC(=O)c3ccc(Cl)cc3)c2)cc1	-22%	-7%	8.9µM*
CCOC(=O)Oc1c(OC)cc(C(=O)O[C@@H]2C[C@@H]3CN4CCc5c([nH]c6cc(OC)ccc56)[C@H]4C[C@@H]3[C@H](C(=O)OC)[C@H]2OC)cc1OC	?	?	5.6µM*
Cc1nc2ccccn2c(=O)c1CCN1CCC(C(=O)c2ccc(F)cc2)CC1	i	-9%	?
CCN(CC)CCN(C)C(=O)c1ccc(-c2ccccc2)nc1N(C)C	-7%	-7%	.
O=c1cc(NCCCO)c2ccccc2o1	.	.	6%
SMILES	Vaccinia mCherry	VACV Venus inh	HCV inh
COC(=O)[C@@H]1CCCN1C(=O)c1c(OC)cc(=O)n2c1CCN(Cc1c(C)[nH]c3ccccc13)CC2	-13%	-17%	.
O=C(/C=C/c1ccc(Cl)cc1Cl)Nc1cccc(S(=O)(=O)NC2=NCCCCC2)c1	?	-26%	?
COc1ccc(C2=C/C(=C\c3ccc(OC(C)=O)cc3)C(=O)O2)cc1	-5%	-16%	-2%
N=c1ccn(Cc2ccc(Cl)c(Cl)c2)cc1	.	?	3.5µM*
O=C(C=P(c1ccccc1)(c1ccccc1)c1ccccc1)c1ccccc1-c1ccccc1C(=O)C=P(c1ccccc1)(c1ccccc1)c1ccccc1	?	3.5µM*	?
CCN(CC)c1nc2ccccc2nc1C(C#N)C(=O)NCCCOC (stereo not drawn)	.	-20%	7.1µM*
COc1ccc(-c2cccc3c2C2CC3CCN2C(=O)OCc2ccccc2)cc1 (stereo not drawn)	i	-10%	7.9µM*
COc1ccc(CCNC(=O)C2CCN(S(=O)(=O)c3c(C)noc3/C=C/c3ccc(C)cc3)CC2)cc1OC	-8%	-10%	.
Cc1ccc(-c2ccnc(-n3ncc(C(=O)N(C)CC4CCCN(C)C4)c3C)n2)o1 (stereo not drawn)	-6%	-9%	.
CN(C)CCCn1c(NC(=O)C2CCCCC2)nc2ccccc21	3%	0%	?
CCCCCCSc1cc(-c2nc3cnccn3c2NCc2ccccc2)ccc1OC	?	-22%	17%
Cc1cn([C@H]2C[C@H](O)[C@@H](CNCc3ccc(Oc4cc(-n5cccn5)ncn4)cc3)O2)c(=O)[nH]c1=O	i	-7%	.
C=CCN(C(=O)CNC(=O)c1ccco1)C(C(=O)NC1CCCCC1)c1cccnc1 (stereo not drawn)	-2%	4%	-11%
CCc1noc(C)c1C(=O)N1CCOc2ccc(CN3CCN(c4ccccn4)CC3)cc2C1	-11%	-8%	.
COc1ccc(F)c(CN(C)CC2CCCN(CCc3ccc(F)cc3)C2)c1 (stereo not drawn)	-8%	-19%	?
CCCN(CCC)C(=O)c1cc2c(=O)[nH]c3ccc(C)cc3c2s1	.	.	11µM*
COc1ccc(S(=O)(=O)N(C)C[C@H]2Oc3c(NC(=O)Nc4ccc(C(F)(F)F)cc4)cccc3C(=O)N([C@H](C)CO)C[C@@H]2C)cc1	?	10µM*	?
Cc1cccc(C)c1NC(=O)CN(C)C(=O)Cn1c(=O)cnc2ccccc21	.	.	-7%
Cc1ccc(N=Cc2cc(Cl)cc(Cl)c2O)nc1	-9%	-9%	?
Cc1cc(F)ccc1S(=O)(=O)Nc1ccccc1C(=O)Nc1ncn[nH]1	.	-23%	12%
O=C(CCCO)NNc1c2ccccc2nc2ccccc12	-22%[7.34 µM]	-4%[7.34 µM]	1µM*
O=C(c1ccc(NS(=O)(=O)c2cccs2)cc1)N1CCOCC1	i	-6%	.
CCN(CC)S(=O)(=O)c1ccc2c(c1)N(CC(=O)NCCCN1CCN(c3cc(Cl)ccc3C)CC1)C(=O)CO2	-21%	-17%	.
CC(=O)OC1CC(OC(C)=O)[C@]2(C)C(CC(OC(C)=O)[C@]3(C)C2CC[C@@]2(C)C(c4ccoc4)C[C@H]4O[C@]432)C1(C)C (stereo partly drawn)	-23%	-19%	.
CCN=c1sc2ccccc2n1CC(O)COc1ccccc1 (stereo not drawn)	.	-27%	13µM*
SMILES	Vaccinia mCherry	VACV Venus inh	HCV inh
CCCc1cc(=O)[nH]c(SCC(=O)Nc2sc3c(c2C#N)CCC(C)C3)n1 (stereo not drawn)	-4%	-24%	-2%
CCOc1ccccc1C1C(C(=O)N2CCCCC2)=C(C)Nc2nc3ccccc3n21 (stereo not drawn)	-13%	2%	.
Cc1cccc(N=C2NC(=O)/C(=C/c3cccn3C)S2)c1	.	.	11µM*
O=C(c1ccc2c(c1)N(Cc1c(F)cccc1Cl)C(=O)c1ccccc1S2)N1CCCC1	-9%	-7%	.
CCn1nc(C)c(CNC(=O)C2CCC(=O)N(CCc3ccc(OC)cc3)C2)c1C (stereo not drawn)	.	.	16%
CCc1cc(C(=O)N/N=C/c2ccc(O)cc2O)c2ccccc2n1	1.1µM*	-23%	?
CCCCCCCCCc1ccc(OCCOCCO)cc1	-21%	?	.
NCCCn1c(C(=O)c2cc(Cl)c(N)c(Cl)c2)c2ccc([N+](=O)[O-])cc2[n+]1[O-]	?	13µM*	?
COc1ccc(N2C(N)=NC(N)=NC2(C)C)cc1	?	11µM*	-19%
Cc1cc(C)cc(NC(=S)/C(=C(\[O-])c2ccc(Cl)cc2Cl)[n+]2ccccc2)c1	-14%	-8%	-6%
Cc1ccc(-c2nn(-c3ccccc3)cc2/C=C/C(=O)Nc2nccs2)cc1	-10%	-27%	?
O=C(N/N=C/c1cccnc1)c1ccccc1OCc1cccc(Br)c1	2%	-2%	?
